Source: PubChem BioAssay (National Center for Advancing Translational Sciences (NCATS))
Sm TGR block = blocks Schistosoma mansoni thioredoxin glutathione reductase; Q962Y6; Potency, µM (top dose mostly 114 µM), for inactives: at the top dose activity change, negative = inhibition, actives largely listed as inhibitors; purified TGR, DTNB reduction, TNB absorbance 405 nm; AID 485364; 360,000 tested, 3% active; further: nearly all actives have a fitted effect of over 60% in size
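TGR 20 nM + NADPH 100 uM (dispensed conc.), cpd preinc 15 min RT; start with NADPH (500 uM addition) then DTNB (15 mM addition). Kinetic TNB absorbance, 405 nm filter. Four-parameter Hill fit across titration.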
FMDV inh = blocks foot and mouth disease virus; FMDV antiviral cell-based qHTS; Potency, µM (doses to about 57.9 µM), inactives show top-dose activity change, negative = inhibition, usual class: inhibitors; 410,000 tested, 1.2% active; AID 1159524; calls by dose curve; tested in HEK293T cells; further: read-out not given here; nearly all actives have a fitted effect of over 45% in size
LASV entry inh = inhibitors of Lassa virus binding or cell entry | 300,000 tested, 1.2% active | Potency, µM (top dose mostly 37.9 µM), for the others: at the highest dose activity change, negative = inhibition, actives largely listed as inhibitors | Lassa virus pseudotype entry inhibition, cell reporter; calls by dose curve; tested in HEK293 cells; further: nearly all actives have a fitted effect of over 50% in size
MARV entry inh = inhibitors of Marburg virus binding or cell entry | Potency, µM (series often up to 37.8 µM), inactives show at the top dose activity change, negative = inhibition, hits mostly inhibitors | Marburg virus pseudotyped entry inhibition, cell reporter | 300,000 tested, 1.8% active | AID 540276; calls by dose curve; tested in HEK293 cells
RE007 growth inh = less growth of the S. pombe RE007 Vpr strain; S. pombe RE007 Vpr strain, BacTiter-Glo ATP luminescence, 24 h; Potency, µM (series often up to 92.2 µM), for inactives: at the top dose activity change, negative = less growth, hits mostly inhibitors; 360,000 tested, 0.21% active; AID 651644; active means well fitted falling curve with a large enough effect; inconclusive means small, poorly fitted or top-dose-only effect; inactive means no such curve, though single readings can be large or run the other way; further: nearly all actives have a fitted effect of over 50% in size
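Fission yeast RE007 carrying one integrated HIV-1 vpr copy, seeded at OD 0.01 in PMG+AL medium with 23 nL pinned compound. Grown 24 h at 30 degrees; viability read by BacTiter-Glo luminescence after 5 min.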
HCV inhibitor = inhibitors of hepatitis C virus infection; Huh7.5.1 HCVcc-Cre infection, luciferase reporter, 44 h; AID 651820; 340,000 tested, 3.4% active; Potency, µM (series often up to 41.8 µM), without a hit: at the highest dose activity change, negative = inhibition, actives largely listed as inhibitors
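After 44 h co-culture of compound, cells and HCVcc-Cre (~0.5 moi), substrate is added for 15 min at room temperature and luciferase measured over 15 sec. Cells were seeded at 1,000/well and pre-cultured 4 h.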
* hit, by the source's call; u = inconclusive; x = no result shown; ! = a repeat was not active; [ ] = dose if it differs, or a comment. Compounds with a hit are over-represented: about 7.2% of the library has one in this group of screens. Unless noted, the call rests on the fitted dose curve; in most records, active means well fitted curve in the direction sought with a large enough effect; inconclusive means small, poorly fitted or top-dose-only effect, or another doubt; inactive means no such curve, though single readings can be large; an effect the other way counts as inactive or inconclusive. On the % scale 0 is the no-effect control and ±100 the full control effect; potency means the concentration at half of the fitted maximal effect.

SMILES	Sm TGR block	FMDV inh	LASV entry inh	MARV entry inh	RE007 growth inh	HCV inhibitor
CCCN(CC1CC1)C(=O)CSc1nnc(-c2ccco2)n1N	50µM*	x	x	x	x	x
COC(=O)c1cc(NC(=O)c2sc3ncn(Cc4cccc(F)c4)c(=O)c3c2C)cc(C(=O)OC)c1	15%	-5%	u	x	x	x
N#Cc1c(-c2ccccc2)cc(-c2ccco2)c(C#N)c1N	2.8µM*	x	x	0%	x	u
N#Cc1sc2nc(-c3ccccc3)cc(-c3ccco3)c2c1N	40µM*	-15%	u	3%	-6%	13µM*
c1ccc(-n2cnnc2SCc2cn3ccsc3n2)cc1	8%	29%	0%	u	0%	16%
Cc1cc(F)ccc1NC(=O)C(C(C)C)N1Cc2ccccc2C1=O (centres undefined)	-13%	2%	13%[46.1 µM]	x	x	x
CCCc1ccc(OC(C)C(=O)Nc2sc3c(c2C(=O)OC)CCCCC3)cc1 (centres undefined)	16%	-15%	-17%[46.1 µM]	-3%[46.1 µM]	x	x
CC1CC(C)(C)N2C(=O)C(=C(C#N)C#N)c3cccc1c32 (centres undefined)	5.6µM*	u	-15%	8%	0%	5%
Cc1c(Cl)ccc2c(C(O)CBr)cc(-c3ccccc3)nc12 (centres undefined)	x	u	u	u	u	10µM*
CC(=O)c1cccc(NC(=O)c2cc3c(s2)-c2c(C)cccc2OC3)c1	-9%	u	x	7%[46.1 µM]	x	x
Cc1cc(C(=O)Nc2c(C)nn(Cc3c(Cl)cccc3Cl)c2C)no1	6%	-10%	5.8µM*	2.6µM*	-3%	-26%
CCN(C[C@H]1N[C@@](C)(C(=O)OC)[C@H]2C(=O)N(C)C(=O)[C@@H]12)C(=O)Nc1ccc(OC)cc1	x	-11%	x	x	7%	2.5µM*
O=c1[nH]c(CSc2ccccn2)nc2c1oc1ccccc12	-2%	-29%	5.6µM*	u	-2%	19%
O=C(COC(=O)c1cccc(Br)c1)Nc1ccc2[nH]c(=O)[nH]c2c1	-1%	5%	9%	u	3%	-1%
CCc1ccc(C(=O)c2cn(CC(=O)Nc3ccc4c(c3)OCO4)c3cc(OC)c(OC)cc3c2=O)cc1	0%	-11%	6%[46.1 µM]	1%[46.1 µM]	x	x
O=C(Nc1nc(-c2ccccn2)cs1)c1ccc(Br)s1	-13%	0%	u	u	u	2.2µM*
C[C@H](CCC(=O)NCC(=O)O)C1CC[C@H]2C3CC[C@@H]4C[C@H](O)CC[C@]4(C)C3C[C@H](O)[C@]12C (some centres undefined)	x	-20%	x	x	x	x
O=S1(=O)c2ccccc2N=NN1Cc1ccc(Cl)c(Cl)c1	4µM*	x	x	-3%	x	x
C#CCOCCOCCOCCNc1nc(N2CCN(C(=O)CCCCCCCCCCNC(=O)[C@H]([C@@H](C)CC)n3cc(CCCCCN)nn3)CC2)nc(N2CCN(C(=O)CCCCCCCCCCNC(=O)[C@H](CO)n3cc(CCCCCN)nn3)CC2)n1	u	-2%	x	x	27%	u
COc1ccc(/C=C2\CCc3ccccc3C2=O)cc1O	-24%	u	u	11µM*	0%	-9%
CCc1ccc(NC(=O)CSc2nc3ccccc3c(=O)n2CCCC(=O)N2CCCC2)cc1	19%	19%	26µM*	9.2µM*	12%	u
COc1ccc(OC)c(CCNC(=O)CCn2c(=O)c3cccn3c3ccc(F)cc32)c1	-2%	-16%	-1%[46.1 µM]	x	x	x
CCOc1ccc(NC(=O)c2ccc3c(=O)n4c(nc3c2)CCCCC4)cc1	0%	u	-2%[46.1 µM]	-2%[46.1 µM]	-11%	11µM*
COc1ccc(N=C2NN=C(c3c(C)[nH]c4ccccc34)CS2)cc1	0%	-16%	u	11µM*	-6%	u
CC(NC(=O)Cc1ccc(NC(=O)N2CCSc3ncccc32)cc1)c1ccccc1 (centres undefined)	2%	-25%	-7%[46.1 µM]	x	x	x
SMILES	Sm TGR block	FMDV inh	LASV entry inh	MARV entry inh	RE007 growth inh	HCV inhibitor
CCN(CC)S(=O)(=O)c1ccc(NC2c3ccccc3C(=O)N2Cc2ccco2)cc1 (centres undefined)	22µM*	-26%	x	x	3%	-17%
Cc1ccc(S(=O)(=O)ON2C(=O)c3ccccc3C2=O)c(C)c1	1.4µM*	u	u	u	2%	9%
CCN1CCN(Cc2ccc(NC(=O)c3cc(NC(=O)c4cc5cccc(OC)c5o4)cc(OC)c3)cc2C(F)(F)F)CC1	23%	40µM*!	x	x	8%	-20%
O=C(NCc1ccc2c(c1)CCN2C(=O)c1ccncc1)c1cccc(F)c1	5%	-20%	-1%[46.1 µM]	x	x	x
Cc1cnc(NC(=O)CSc2ccccc2)s1	10%	12%	11%	14%	2%	16%
CCC(=O)Nc1ccccc1-c1nc2ccccc2n(CC(=O)c2ccc(Cl)cc2)c1=O	-15%	-18%	-9%[46.1 µM]	2%[46.1 µM]	x	x
COc1ccc(CCNC2CC(=O)N(CCc3ccccc3)C2=O)cc1OC (centres undefined)	0%	-19%	4%	-4%	-3%	5%
CNc1ncnc2c1ncn2[C@H]1C[C@H](OP(=O)(O)O)[C@H](COP(=O)(O)O)O1	x	2%	x	x	x	x
Clc1ccccc1C1=CC(c2ccco2)n2ncnc2N1 (centres undefined)	13µM*	-21%	20%	-36%	21%	-19%
COc1ccc2cc(CCNC(=O)c3cccc([N+](=O)[O-])c3)c(=O)[nH]c2c1	-2%	u	x	x	-16%	-23%
O=C(Nc1nc(-c2ccc(F)c(F)c2)cs1)c1ccc(OCC2CCCO2)cc1 (centres undefined)	-14%	2µM*	-23%	u	0%	u
Cc1ccc(C)c(N2CCN(C(=O)c3ccc4nc(-c5ccco5)c(-c5ccco5)nc4c3)CC2)c1	6.3µM*	-19%	0%	u	-7%	u
COC(=O)[C@H]1Cc2c([nH]c3ccccc23)CN1C(=O)COc1ccc2c(C)cc(=O)oc2c1	x	-19%	x	x	x	x
Cc1cc(NC(=O)/C=C/c2ccco2)ccc1NC(=O)c1ccccc1	10µM*	-5%	1%[46.1 µM]	1%[46.1 µM]	9%	-25%
CCOC(=O)c1nnc(-c2ccccc2)nc1Sc1ccccc1Cl	-1%	25µM*	-21%	u	19%	u
CC(=O)c1ccc(N2CCC(c3cc(-c4ccc(Cl)cc4)n[nH]3)CC2)c([N+](=O)[O-])c1	16%	u	-21%	-28%	10%	u
CC(C)(C)c1ccc(C2=CC(c3ccccc3)n3ncnc3N2)cc1 (centres undefined)	x	22%	x	x	19%	-24%
Cc1ccccc1C1(CC(=O)N2CCC[C@H]2C(N)=O)CC(=O)N(C2CCCC2)C1=O (some centres undefined)	x	16%	x	x	x	x
C#CCOCCOCCOCCNc1nc(N2CCN(C(=O)CCCCCCCCCCNC(=O)[C@H](CO)n3cc(CCCSC)nn3)CC2)nc(N2CCN(C(=O)CCCCCCCCCCNC(=O)[C@H](CCCCN)n3cc(CCO)nn3)CC2)n1	x	-11%	x	x	8%	44%
COc1ccc(-c2c(-c3cc(OC)cc(OC)c3)n(C)c3ccc(-c4ccc(S(N)(=O)=O)cc4)cc23)cc1	-7%	u	x	x	1%	10µM*
CSCCC1NC2(C(=O)Nc3c2ccc(Cl)c3C)[C@@H]2C(=O)N(C3CCCC3)C(=O)[C@H]12 (some centres undefined)	-5%	-23%	-3%	u	3%	-4%
